According to the supplement of paper PMC8728848:
This excerpt belongs to a sample that is enriched for the strongest signals.

Tests used:
Assay in all cases: glycan array binding signal (z-score within array); higher = stronger binding
Details in all cases: glycan notation: IUPAC condensed, linker removed
[1] = target: Fuc(a1-2)Gal(b1-4)GlcNAc(b1-3)Gal(b1-4)GlcNAc
In short: (§1)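 The binding signal is a Z-score computed within each array. Data were drawn from 3228 arrays in the Consortium for Functional Glycomics database, restricted to those with a known protein sequence. Scores were averaged over arrays of the same protein sequence at different concentrations or buffers, and over linkers, and negative values can be taken as non-binding.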

[2] = target: Fuc(a1-2)Gal(b1-4)GlcNAc(b1-3)Gal(b1-4)GlcNAc(b1-3)Gal(b1-4)GlcNAc
In short: as §1

[3] = target: Fuc(a1-2)Gal(b1-4)[Fuc(a1-3)]GlcNAc(b1-3)Gal(b1-4)[Fuc(a1-3)]GlcNAc(b1-3)Gal(b1-4)[Fuc(a1-3)]GlcNAc
In short: as §1

[4] = target: Fuc(a1-2)[GalNAc(a1-3)]Gal(b1-4)GlcNAc
In short: as §1

[5] = target: Fuc(a1-3)GlcNAc
In short: as §1

[6] = target: Gal(a1-4)Gal(b1-4)Glc
In short: as §1

[7] = target: Gal(b1-2)Gal
In short: as §1

[8] = target: Gal(b1-3)GalNAc(b1-4)[Neu5Ac(a2-3)]Gal(b1-4)Glc
In short: as §1

[9] = target: Gal(b1-4)GlcNAc
In short: as §1

[10] = target: Gal(b1-4)GlcNAc(b1-3)Gal(b1-4)[Fuc(a1-3)]GlcNAc(b1-3)Gal(b1-4)[Fuc(a1-3)]GlcNAc
In short: as §1

[11] = target: Gal3S(b1-4)GlcNAc
In short: as §1

[12] = target: Gal3S6S(b1-4)GlcNAc6S
In short: as §1

[13] = target: Gal4S6S(b1-4)GlcNAc
In short: as §1

[14] = target: Gal6S(b1-4)Glc6S
In short: as §1

[15] = target: Glc(a1-4)Glc
In short: as §1

[16] = target: Glc(a1-6)Glc(a1-6)Glc
In short: as §1

[17] = target: Glc(b1-4)Glc
In short: as §1

[18] = target: Man(a1-2)Man(a1-2)Man(a1-6)[Man(a1-3)]Man
In short: as §1

[19] = target: Neu5Ac(a2-3)[GalNAc(b1-4)]Gal(b1-4)Glc
In short: as §1

[20] = target: Neu5Gc(a2-3)Gal(b1-4)Glc
In short: as §1

[21] = target: Fuc(a1-2)Gal(b1-4)GlcNAc(b1-3)Gal(b1-4)GlcNAc(b1-2)Man(a1-3)[Fuc(a1-2)Gal(b1-4)GlcNAc(b1-3)Gal(b1-4)GlcNAc(b1-2)Man(a1-6)]Man(b1-4)GlcNAc(b1-4)GlcNAc
In short: as §1

[22] = target: Fuc(a1-2)Gal6S(b1-3)GlcNAc6S
In short: as §1

[23] = target: Fuc(a1-2)[Gal(a1-3)]Gal(b1-4)[Fuc(a1-3)]GlcNAc(b1-3)GalNAc
In short: as §1

[24] = target: Fuc(a1-2)[Gal(a1-4)]Gal(b1-4)GlcNAc
In short: as §1

[25] = target: Fuc(a1-2)[GalNAc(a1-3)]Gal(b1-4)GlcNAc(b1-3)Gal(b1-4)GlcNAc(b1-3)Gal(b1-4)GlcNAc
In short: as §1

[26] = target: Gal(a1-3)Gal(b1-3)GlcNAc(b1-6)GalNAc
In short: as §1

[27] = target: Gal(a1-3)Gal(b1-4)GlcNAc
In short: as §1

[28] = target: Gal(a1-3)Gal(b1-4)GlcNAc(b1-2)Man
In short: as §1

[29] = target: Gal(a1-4)GlcNAc
In short: as §1

[30] = target: Gal(a1-6)Glc
In short: as §1

[31] = target: Gal(b1-3)Gal
In short: as §1

[32] = target: Gal(b1-3)GalNAc(a1-3)[Fuc(a1-2)]Gal(b1-4)GlcNAc
In short: as §1

[33] = target: Gal(b1-3)GalNAc(b1-4)Gal(b1-4)Glc
In short: as §1

[34] = target: Gal(b1-3)GlcNAc(a1-6)Gal(b1-4)GlcNAc
In short: as §1

[35] = target: Gal(b1-3)GlcNAc(b1-3)Gal(b1-4)GlcNAc
In short: as §1

[36] = target: Gal(b1-3)GlcNAc(b1-3)Gal(b1-4)GlcNAc(b1-6)[Gal(b1-3)GlcNAc(b1-3)]Gal(b1-4)Glc
In short: as §1

[37] = target: Gal(b1-4)GlcNAc(b1-2)[Gal(b1-4)GlcNAc(b1-6)]Man(a1-6)[GlcNAc(b1-4)][Gal(b1-4)GlcNAc(b1-2)Man(a1-3)]Man(b1-4)GlcNAc(b1-4)GlcNAc
In short: as §1

[38] = target: Gal(b1-4)GlcNAc(b1-3)Gal(b1-4)GlcNAc(b1-2)Man(a1-3)[Gal(b1-4)GlcNAc(b1-3)Gal(b1-4)GlcNAc(b1-2)Man(a1-6)]Man(b1-4)GlcNAc(b1-4)GlcNAc
In short: as §1

[39] = target: Gal(b1-4)GlcNAc(b1-3)Gal(b1-4)GlcNAc(b1-3)Gal(b1-4)GlcNAc(b1-3)Gal(b1-4)GlcNAc(b1-3)Gal(b1-4)GlcNAc(b1-2)Man(a1-3)[Gal(b1-4)GlcNAc(b1-3)Gal(b1-4)GlcNAc(b1-3)Gal(b1-4)GlcNAc(b1-3)Gal(b1-4)GlcNAc(b1-3)Gal(b1-4)GlcNAc(b1-2)Man(a1-6)]Man(b1-4)GlcNAc(b1-4)[Fuc(a1-6)]GlcNAc
In short: as §1

[40] = target: Gal(b1-4)GlcNAc(b1-3)GalNAc
In short: as §1

[41] = target: Gal(b1-4)GlcNAc(b1-3)[GlcNAc(b1-6)]Gal(b1-4)GlcNAc
In short: as §1

[42] = target: Gal4S(b1-4)GlcNAc
In short: as §1

[43] = target: Gal6S(b1-3)GlcNAc6S
In short: as §1

[44] = target: Gal6S(b1-4)GlcNAc6S
In short: as §1

[45] = target: GalNAc(b1-3)Gal(a1-4)Gal(b1-4)GlcNAc(b1-3)Gal(b1-4)Glc
In short: as §1

[46] = target: GalNAc(b1-3)GalNAc
In short: as §1

[47] = target: GalNAc(b1-4)GlcNAc(b1-2)Man
In short: as §1

[48] = target: GlcA(b1-6)Gal
In short: as §1

[49] = target: GlcNAc(a1-4)Gal(b1-4)GlcNAc(b1-3)Gal(b1-4)GlcNAc
In short: as §1

B1: FaeGac (Escherichia coli) (protein)
chain: WMTGDFNGSVDIGGSITADDYRQKWEWKVGTGLNGFGNVLNDLTNGGTKLTITVTGNKPILLGRTKEAFATPVTGGVDGIPHIAFTDYEGASVVLRNPDGETNKKGLAYFVLPMKNAEGTKVGSVKVNASYAGVLGRGGVTSADGELLSLFADGLSSIFYGGLPRGSELSAGSAAAERTKLFGSLSRNDILGQIQRVNANITSLVDVAGSYRENMEYTDGTVVSAAYALGIANGQTIEATFNQAVTTSTQWSAPLNVAITYY
**Q.** How did the “glycan array binding signal (z-score)” value [1] turn out when B1 was run?
**A.** Its value is -0.23.

**Q.** And the “glycan array binding signal (z-score)” value [2]?
**A.** The value was -0.359.

**Q.** And the “glycan array binding signal (z-score)” value [3]?
**A.** Its value is -0.161.

**Q.** And the “glycan array binding signal (z-score)” value [4]?
**A.** The value was -0.577.

**Q.** And the “glycan array binding signal (z-score)” value [5]?
**A.** The value was 0.65.

**Q.** And the “glycan array binding signal (z-score)” value [6]?
**A.** The value was -0.179.

**Q.** And the “glycan array binding signal (z-score)” value [7]?
**A.** Its value is 0.274.

**Q.** And the “glycan array binding signal (z-score)” value [8]?
**A.** The value was -0.107.

**Q.** And the “glycan array binding signal (z-score)” value [9]?
**A.** The value was -0.506.

**Q.** What about the “glycan array binding signal (z-score)” value [10] of the same binder?
**A.** Its value is 0.771.

**Q.** What about the “glycan array binding signal (z-score)” value [11] of the same binder?
**A.** Its value is 0.384.

**Q.** What about the “glycan array binding signal (z-score)” value [12] of the same binder?
**A.** The value was -0.43.

**Q.** And the “glycan array binding signal (z-score)” value [13]?
**A.** Its value is -0.495.

**Q.** What about the “glycan array binding signal (z-score)” value [14] of the same binder?
**A.** Its value is 0.68.

**Q.** What about the “glycan array binding signal (z-score)” value [15] of the same binder?
**A.** Its value is 10.9.

**Q.** And the “glycan array binding signal (z-score)” value [16]?
**A.** The value was 6.96.

**Q.** And the “glycan array binding signal (z-score)” value [17]?
**A.** The value was 2.95.

**Q.** And the “glycan array binding signal (z-score)” value [18]?
**A.** Its value is 2.13.

**Q.** What about the “glycan array binding signal (z-score)” value [19] of the same binder?
**A.** Its value is 0.008.

**Q.** What about the “glycan array binding signal (z-score)” value [20] of the same binder?
**A.** The value was -0.764.

B2: Epa22 (Candida glabrata) (protein)
chain: MGSSHHHHHHSSGLVPRGSHMKRALSSQNPFGYPIGCSPQSTNVIPGLTMELYSYPIVSGTPPNCYDASYVDPEYPRTGYLKRKMIGKSTGVTGSLNYKFSVEKACMVKYGNLPAGYNYNEPLTVSNFTMLLYGYFKPQTSGIHTFFVNADDLLYINFGAGNAFDCCKREDSKFKLGEYVAYDIWHVDSSKNKVSLNLEKDVYYPIRMFFNNIGKDSSLDLSFSVNGAVEHITDFSGYLYSVPDQPDACPAPIGYDTTCK
**Q.** What does the source list for B2?
**A.** glycan array binding signal (z-score) [21]: -0.382; glycan array binding signal (z-score) [22]: 5.1; glycan array binding signal (z-score) [23]: -0.345; glycan array binding signal (z-score) [24]: 4.5; glycan array binding signal (z-score) [25]: -0.366; glycan array binding signal (z-score) [26]: 3.74; glycan array binding signal (z-score) [27]: 5.2; glycan array binding signal (z-score) [28]: 4.75; glycan array binding signal (z-score) [29]: 5.91; glycan array binding signal (z-score) [30]: 6.63; glycan array binding signal (z-score) [31]: 1.3; glycan array binding signal (z-score) [32]: -0.36; glycan array binding signal (z-score) [33]: 0.34; glycan array binding signal (z-score) [34]: 0.491; glycan array binding signal (z-score) [35]: -0.148; glycan array binding signal (z-score) [36]: -0.145; glycan array binding signal (z-score) [37]: -0.288; glycan array binding signal (z-score) [38]: 0.073; glycan array binding signal (z-score) [39]: -0.231; glycan array binding signal (z-score) [40]: -0.023; glycan array binding signal (z-score) [41]: -0.387; glycan array binding signal (z-score) [42]: -0.182; glycan array binding signal (z-score) [43]: 5.95; glycan array binding signal (z-score) [14]: 4.93; glycan array binding signal (z-score) [44]: 4.56; glycan array binding signal (z-score) [45]: -0.336; glycan array binding signal (z-score) [46]: -0.424; glycan array binding signal (z-score) [47]: -0.393; glycan array binding signal (z-score) [48]: 5.98; glycan array binding signal (z-score) [49]: -0.413
